# Calls of active or inactive are those of the source.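 Rule for the calls, unless noted: active = compounds lowering colon cancer cell viability after pretreatment blocking the GSK3B kinase; inactive = the rest.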
# Assays:
# [1] = Wnt pathway potentiators raising nuclear beta-catenin – imaging, WNT3A-conditioned medium, mouse C2C12, NPC library, primary screen (AID 1117326; in the data active = nuclear beta-catenin stimulation mostly above about 4.2%, no sharp cut-off; inactive = mostly below about 10%; note: reference of the scale not given here); conditions: stronger effect = higher value
# [2] = stimulators of insulin release from INS-1E, primary screen, cell-based, 5 mM glucose, NPC library (AID 1117329;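 active = compound raises insulin release from rat beta cells at 5 mM glucose, no numeric limit stated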; note: reference of the scale not given here); conditions: rat INS-1E insulin secretion, at 10 µM, stronger effect = higher value
# [3] = growth inhibition of GSK3B-pretreated HCT116 cells – cell-based, CellTiter-Glo, 0.2 to 20 µM (AID 1117336); conditions: HCT116 viability after GSK3B inhibitor, at 20 µM, stronger effect = higher value
# [4] = inhibition of endothelial tube formation, primary screen, imaging, VEGF stimulated, CD31 staining, tube area, NPC library (AID 1117340;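 active = compound that reduces growth-factor-driven endothelial tube area in a mixed cell culture, no cutoff stated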); conditions: VEGF-stimulated ADSC/ECFC co-culture, at 10 µM, stronger effect = higher value
# [5] = GLP1 release stimulators, primary, NCI-H716, NPC library (AID 1117341;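 active = compound raises GLP1 secretion from the human gut endocrine cells, with no numeric limit stated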; note: reference of the scale not given here); conditions: NCI-H716 cells, at 10 µM, stronger effect = higher value
# [6] = HCT116 colon cancer cell growth inhibition, primary screen, CellTiter-Glo luminescence, NPC library (AID 1117342;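 active = compounds that lower survival of HCT116 colon cancer cells in the luminescence readout, no numeric limit stated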); conditions: at 20 µM (top of the series)
# [7] = reduced SW480 viability measured with CellTiter-Glo, NPC library, primary (AID 1117343;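 active = compounds that lower viability of the colon cancer cells in the luminescence readout, with no numeric limit stated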); conditions: CellTiter-Glo luminescence; at 20 µM (top of the series)
# [8] = NPC library primary testing for decreased DLD-1 cell viability via CellTiter-Glo (AID 1117346;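 active = compounds that lower survival of DLD-1 colon cancer cells in the luminescence readout, no cutoff given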); conditions: DLD-1 viability, CellTiter-Glo luminescence; at 20 µM (top of the series)
SMILES,nuclear beta-catenin stimulation ([1]; at 10 µM),"nuclear beta-catenin stimulation ([1]; stimulation, at 2 µM)",insulin secretion stimulation [2],viability decrease [3],tube area decrease [4],GLP1 secretion stimulation [5],inhibition of viability [6],viability decrease (inhibition) [7],viability decrease (inhibition) [8]
CCCCC/C=C\C/C=C\CCCCCCCC(=O)NC(C)c1ccccc1 (stereo not drawn),0.2% (inactive),2.1%,1% (inactive),23.3% (inactive),-5.3% (inactive),0.2% (inactive),52% (active),13.5% (inactive),3.3% (inactive)
CCCOC(=O)c1ccc(N)cc1,-0.1% (inactive),0.3%,-1.5% (inactive),-4.45% (inactive),4.9% (inactive),-0.1% (inactive),1.8% (inactive),110% (active),21.4% (inactive)
CC(=O)O[C@H]1CC[C@@]2(C)C(=CC[C@@H]3[C@@H]2CC[C@]2(C)C(C(C)=O)=CC[C@@H]32)C1,3.7% (inactive),0.6%,0.2% (inactive),48% (inactive),9.9% (inactive),-2% (inactive),25.8% (inactive),60.1% (active),14.9% (inactive)
CCCN(CCC)C(=O)C(CCC(=O)OCCCN1CCN(CCOC(=O)Cc2c(C)n(C(=O)c3ccc(Cl)cc3)c3ccc(OC)cc23)CC1)NC(=O)c1ccccc1 (stereo not drawn),51% (active),-0.4%,0.4% (inactive),113% (active),25.9% (inactive),3.5% (inactive),113% (active),120% (active),93.3% (active)
CCOC(=O)c1cccc(N)c1,-0.3% (inactive),-1.1%,1.3% (inactive),4.6% (inactive),-29.7% (inactive),-4.7% (inactive),-7.9% (inactive),35.4% (inactive),4.45% (inactive)
CC(=O)OC[C@H]1O[C@@H](OC(C)=O)[C@H](OC(C)=O)[C@@H]1OC(C)=O,-0.3% (inactive),-1.5%,-1.25% (inactive),-0.8% (inactive),9.6% (inactive),-1.3% (inactive),12.6% (inactive),13.1% (inactive),4.4% (inactive)
O=C(O)[C@@H]1CCCN1,0.9% (inactive),1.2%,1.6% (inactive),2.9% (inactive),-4% (inactive),-1.7% (inactive),36.6% (inactive),42.8% (inactive),57.9% (active)
NCC[C@H](O)C(=O)N[C@@H]1C[C@H](N)[C@@H](O[C@H]2O[C@H](CN)[C@@H](O)[C@H](O)[C@@H]2O)[C@H](O)[C@@H]1O[C@H]1O[C@H](CO)[C@@H](O)[C@H](N)[C@@H]1O,0.4% (inactive),-1.1%,1.1% (inactive),-9.3% (inactive),-7.9% (inactive),0.5% (inactive),-2.7% (inactive),-3.7% (inactive),0.5% (inactive)
CC(C)C[C@@H]1[C@H](c2ccccc2)OC(=O)N1CCCN1CCCCCC1,1.3% (inactive),1.6%,15% (inactive),21.1% (inactive),8% (inactive),5.9% (inactive),56.3% (active),19.9% (inactive),18.3% (inactive)
COC(=O)c1cccnc1,1% (inactive),1.1%,-1.6% (inactive),-2.7% (inactive),-14.2% (inactive),1.1% (inactive),-7.2% (inactive),17.2% (inactive),1.25% (inactive)
Oc1ccc(CCNCCCCCCNCCc2ccccc2)cc1O,5% (inactive),0.9%,27.8% (active),83.3% (active),31.4% (inactive),0.6% (inactive),83.5% (active),99.5% (active),101% (active)
Cc1ccc(/C=N/n2c(-c3ccccc3)csc2=S)cc1,1.7% (inactive),-0.8%,5% (inactive),50.3% (active),18.4% (inactive),0.3% (inactive),16.7% (inactive),56% (active),37.1% (inactive)
O=C(O)CNC(=O)c1ccccc1I,-0.5% (inactive),1.7%,0.3% (inactive),16% (inactive),5.3% (inactive),0.7% (inactive),4.1% (inactive),10.4% (inactive),-17.7% (inactive)
CC(C)(C)NCC(O)COc1ccccc1OCC1CCCO1 (stereo not drawn),-0.3% (inactive),2.1%,5.4% (inactive),-18.7% (inactive),34.3% (inactive),-2.1% (inactive),-6.3% (inactive),30% (inactive),-6.9% (inactive)
C[C@H](CN1CCCC1)C(=O)c1ccc(C(F)(F)F)cc1,5.1% (inactive),-1.9%,8.3% (inactive),-5.5% (inactive),-4% (inactive),-0.4% (inactive),7.8% (inactive),73.8% (active),68.1% (active)
O=C(CCCN1CCN(c2ccc(F)cc2)CC1)NC1c2ccccc2CSc2ccccc21 (stereo not drawn),1.8% (inactive),1.3%,-0.2% (inactive),53.5% (active),32.7% (inactive),3.7% (inactive),47.5% (inactive),27.4% (inactive),14.8% (inactive)

SMILES,nuclear beta-catenin stimulation ([1]; at 10 µM),"nuclear beta-catenin stimulation ([1]; stimulation, at 2 µM)",insulin secretion stimulation [2],viability decrease [3],tube area decrease [4],GLP1 secretion stimulation [5],inhibition of viability [6],viability decrease (inhibition) [7],viability decrease (inhibition) [8]
COc1ccnc2c1CCCCC2S(=O)c1nc2ccccc2[nH]1 (stereo not drawn),-0.3% (inactive),3%,1.6% (inactive),-54.1% (inactive),13.2% (inactive),9.2% (inactive),27.5% (inactive),31.6% (inactive),11.3% (inactive)
O=C1CCC(=O)N1CO,-2.4% (inactive),-0.7%,3.1% (inactive),-0.6% (inactive),-5.1% (inactive),-1.4% (inactive),1.8% (inactive),9.6% (inactive),-2.7% (inactive)
Nc1nc(=O)n([C@@H]2O[C@H](CO)[C@@H](O)[C@@H]2F)cc1I,8% (inactive),1.8%,0.8% (inactive),2.9% (inactive),74% (active),-3.9% (inactive),23.7% (inactive),32.2% (inactive),23.1% (inactive)
O=C(OCC1(COC(=O)c2cccnc2)CCCC(COC(=O)c2cccnc2)(COC(=O)c2cccnc2)C1O)c1cccnc1,-1.3% (inactive),-0.2%,7.7% (inactive),-3.6% (inactive),-7.3% (inactive),-3.3% (inactive),9.9% (inactive),-3.1% (inactive),-3.1% (inactive)
CCC(CN)=C(c1ccccc1)c1ccccc1,-0.1% (inactive),0.1%,29.4% (active),17.9% (inactive),7% (inactive),2.2% (inactive),78.6% (active),92% (active),55.1% (active)
COC(=O)c1nc(Cl)c(Cl)nc1N,15.9% (active),84.9%,2.2% (inactive),82.2% (active),110% (active),4.1% (inactive),75% (active),132% (active),101% (active)
N#C/C(=C1/SC[C@@H](c2ccc(Cl)cc2Cl)S1)n1ccnc1,0.7% (inactive),2.8%,2.35% (inactive),88% (active),23.8% (inactive),-1.8% (inactive),101% (active),116% (active),84.3% (active)
O=C(O)CCC(=O)C(=O)O,-1.7% (inactive),-0.1%,-2.2% (inactive),0.1% (inactive),-17.8% (inactive),-1.6% (inactive),-1.4% (inactive),2.9% (inactive),-7.5% (inactive)
C[C@@H](O)[C@H]1C(=O)N2C(C(=O)O)=C(S[C@@H]3CN[C@H](CNS(N)(=O)=O)C3)[C@H](C)[C@H]12,2.9% (inactive),3%,-0.6% (inactive),14% (inactive),-14% (inactive),0.3% (inactive),25.7% (inactive),3.1% (inactive),-20.9% (inactive)
COC[C@@H](c1ccc(C(F)(F)F)cc1)N1CCN(C2(C)CCN(C(=O)c3c(C)ncnc3C)CC2)C[C@H]1C,2.4% (inactive),2.3%,2.8% (inactive),-44.2% (inactive),32% (inactive),3.1% (inactive),11.1% (inactive),-3% (inactive),3.5% (inactive)
NS(=O)(=O)c1cc2c(cc1Cl)CN(C1CCCCC1)C2=O,-0.9% (inactive),-0.3%,-0.2% (inactive),-0.4% (inactive),-3.4% (inactive),1.4% (inactive),-2.17% (inactive),-0.2% (inactive),-3.8% (inactive)
Cc1ccccc1N1CCN(CCc2nnc3n2CCCC3)CC1,-0.3% (inactive),0%,0.9% (inactive),25.8% (inactive),-13.2% (inactive),0.9% (inactive),6.7% (inactive),4.9% (inactive),7.3% (inactive)
CC(=O)OC(C)OC(=O)C(C)c1ccc(-c2ccccc2)c(F)c1 (stereo not drawn),3.1% (inactive),0.3%,0.5% (inactive),-2.95% (inactive),-36.8% (inactive),-1.1% (inactive),8.9% (inactive),4.6% (inactive),-3.05% (inactive)
COc1ccc(OC(=O)N(CC(=O)O)Cc2ccc(OCCc3nc(-c4ccccc4)oc3C)cc2)cc1,1% (inactive),-0.5%,-0.3% (inactive),100% (active),-9% (inactive),51.7% (active),86.4% (active),105% (active),91.5% (active)
C=C(C)C(=O)OCC(O)CO (stereo not drawn),7.5% (inactive),28.1%,2.7% (inactive),3% (inactive),-13.7% (inactive),-1.4% (inactive),1.9% (inactive),-10.3% (inactive),20.3% (inactive)
CC(C)[C@H]1CC[C@H](C)C[C@H]1O,-2.2% (inactive),-0.8%,2.4% (inactive),2% (inactive),-11.4% (inactive),7.7% (inactive),8.8% (inactive),17.2% (inactive),5.7% (active)

# From PubChem BioAssay
